GalR3 antagonist = antagonists of human GalR3; O60755; HEK293 GalR3-CNG cAMP membrane potential fluorescence; galR3 body fused to GalR1 C-terminus; 360,000 compounds, 0.44% hits; inhibition, % at 3 µM; AID 651719;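 active = inhibition above the screen-wide average plus 3 SD, cut at about 13% in these data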;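 note: forskolin and galanin both at EC90 stimulate the cells; cAMP rise reported by CNG channel membrane potential dye signal; 0% = forskolin plus galanin with DMSO and 100% = forskolin alone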
COUP-TFII inh = inhibitors of human COUP-TFII (NR2F2); HEK293T NGFI-A luciferase reporter, luminescence; inhibition, % at 8.6 µM; 370,000 compounds, 0.7% hits; AID 686940;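 active = inhibition above a per-plate cutoff, mean inhibition of test wells between control levels plus 3 SD, cut at about 38% in these data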;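 note: cells cotransfected with COUP-TFII expression vector driving the NGFI-A reporter; 0% = median of COUP-TF2 test wells and 100% = reporter-only cells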
Target sequence (P24468 whole entry, looked up): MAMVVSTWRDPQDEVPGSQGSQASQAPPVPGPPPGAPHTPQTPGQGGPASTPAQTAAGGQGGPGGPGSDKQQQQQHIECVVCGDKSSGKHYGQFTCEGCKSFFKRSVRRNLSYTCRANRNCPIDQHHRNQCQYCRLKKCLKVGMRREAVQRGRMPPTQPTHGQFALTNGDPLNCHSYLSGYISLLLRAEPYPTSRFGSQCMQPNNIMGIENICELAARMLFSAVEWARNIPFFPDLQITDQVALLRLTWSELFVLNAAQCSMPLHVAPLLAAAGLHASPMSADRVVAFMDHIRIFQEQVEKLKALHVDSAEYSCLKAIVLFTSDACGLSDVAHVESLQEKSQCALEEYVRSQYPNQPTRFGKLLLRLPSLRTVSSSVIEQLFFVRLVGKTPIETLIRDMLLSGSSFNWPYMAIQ
Jurkat NFkB inh = lowers PMA/ionomycin-induced NF-kB signal in Jurkat cells; 330,000 compounds, 0.53% hits; PMA/ionomycin-induced NF-kB luciferase reporter, luminescence; AID 435003; inhibition, % at 4 µM; in the data active = inhibition above about 50%
697 NFkB inh = inhibitors of the PMA/ionomycin-induced NF-kB reporter in 697 B cells; 697 B-cell NF-kB luciferase reporter, 16 h; inhibition, % at 4 µM; 330,000 compounds, 0.33% hits; AID 435022; in the data active = inhibition above about 35%
Gli-Sufu antag = antagonists of Gli-Sufu signaling; 340,000 compounds, 0.74% hits; AID 588413; inhibition, % at 5 µM; Sufu-KO-LIGHT fibroblasts, Gli luciferase reporter luminescence;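 active = inhibition above about 55%, limit read from the data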;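 note: 0% = DMSO-treated cells and 100% = wells with medium but no cells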
GalR3 conf = confirmation of human galanin receptor 3 antagonists | shares compounds with GalR3 antagonist | HEK293 GalR3 CNG cAMP biosensor, membrane potential fluorescence; galR3 fused to GalR1 carboxy tail; challenged with forskolin and galanin at EC90 | inhibition, % at 3 µM | 1,600 compounds, 59% hits | AID 652245;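 active = inhibition above the primary screen's cutoff, the mean inhibition of all screened compounds plus 3 SD, cut at about 13% in these data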;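 note: 0% = forskolin plus galanin and 100% = forskolin alone with DMSO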
CNG parental = counter-screen for GalR3 antagonists: nonspecific agonists in parental HEK-CNG cells; shares compounds with GalR3 antagonist; HEK293-CNG parental cells, cAMP membrane potential fluorescence; normalised: DMSO wells 0%, forskolin wells 100%; activation, % at 3 µM; 1,600 compounds, 10% hits; AID 652268; in the data active = activation above about 1.3%
* marks the source's active call; other numbers are inactive results; . = no result shown; ! = not active in a repeat. The list is not random: actives were taken first. Their share in the collection is about 2%.

SMILES	GalR3 antagonist	COUP-TFII inh	Jurkat NFkB inh	697 NFkB inh	Gli-Sufu antag	GalR3 conf	CNG parental
CCN(CC)S(=O)(=O)c1ccc(C(=O)NCCN(C)C)cc1	20*	6	4	2	1	4	0
CNCC(O)c1ccc(OC(=O)C(C)(C)C)c(OC(=O)C(C)(C)C)c1 (stereo not given)	55*	-55	-6	-16	-3	63*	13*
CCOC(=O)c1oc2c(c1C)/C(=N/O)CCC2	13*	-46	-21	-28	-23	2	0
O=C(NCCO)C1(C(=O)C2CC2)CC(c2ccccn2)=NO1 (stereo not given)	.	-12	.	.	.	.	.
Cn1c(=O)c2c(nc(NCc3cccnc3)n2Cc2ccc(Cl)cc2)n(C)c1=O	24*	4	-1	28	-1	9	1
Cc1ccc(CN[C@@H]2CC[C@@]34CCCN3C(=O)CCC[C@H]4C2)o1	.	-24	.	.	.	.	.
COc1cccc(C2=NOC(C(=O)NCc3ccc(F)cc3)C2)c1 (stereo not given)	-2	-4	-4	-9	-16	.	.
O=[N+]([O-])c1c(Nc2ccccc2O)cc(Cl)c2nonc12	40*	5	-7	-31	4	41*	0
Cc1cc(C(=O)Nc2cccc(/C=C/C(=O)O)c2)c(C)o1	46*	8	3	5	-5	88*	0
CCCCOCCCNC(=O)C[C@H]1C[C@@]2(C(=O)OC)C(=C[C@H](C(C)C)O[C@@H]2C2CC2)N(Cc2ccc3c(c2)OCO3)C1=O	.	0	.	.	.	.	.
Nc1oc2ccccc2c1C(=O)Cc1ccccc1O[C@@H]1O[C@H](CO)[C@@H](O)[C@H](O)[C@H]1O	16*	-15	12	16	5	9	0
Cc1[nH]c(=O)[nH]c(=O)c1CSc1nnc([C@@H](NC(=O)OC(C)(C)C)C(C)C)o1	2	9	-28	-119	7	.	.
CN(C)c1ccc(Cc2ccc(N(C)C)cc2)cc1	-2	0	.	.	-11	.	.
CCCCNC(=O)C1(C(=O)c2ccc(OC)cc2)CC(C(=O)OCC)=NO1 (stereo not given)	.	-14	.	.	.	.	.
COc1cc2c(cc1NC(=O)CSc1nnc(-c3cccnc3)n1-c1ccc(Br)cc1)oc1ccccc12	.	-20	.	.	.	.	.
COc1cccc(C2N(c3ccccc3)CCN2c2ccccc2)c1OC	14*	17	-19	4	-4	9	0
COc1ccc(NC(=O)CN2C(=O)C(c3ccccc3)=NC23CCCCCC3)cc1	-1	-9	28	6	11	.	.
Cc1ccc(-c2noc(CCC(=O)NCC3CCCO3)n2)cc1 (stereo not given)	1	1	15	19	.	.	.
COc1ccc(-n2c(SCC(=O)Nc3ccc(S(=O)(=O)Nc4nccs4)cc3)nnc2-c2ccco2)cc1	.	-3	.	.	.	.	.
COC(=O)[C@]12C[C@H](CC(=O)NCc3ccccc3)C(=O)N(Cc3cccc4ccccc34)C1=C[C@H](C(C)C)O[C@@H]2C1CC1	.	12	.	.	.	.	.
O=c1cc[nH]c2ccc(Cl)cc12	5	-20	-12	0	0	.	.
COc1cc(C2Nc3ccc4ncccc4c3C3=C2C(=O)CC(C)(C)C3)cc(OC)c1O (stereo not given)	-7	-47	-4	-29	-10	.	.
O=C(CSc1cc(Cl)ccc1Cl)NCC1CCCO1 (stereo not given)	-6	-10	-1	16	-4	.	.
COc1ccc(S[C@]2(C(=O)N3CCN(c4ncccn4)CC3)CC(=O)N(C(=O)CCc3ccccc3)[C@@H]2c2ccc(OC)cc2)cc1	.	2	.	.	.	.	.
Cc1cc(-c2nnc(SCC(=O)Nc3cccc4ccccc34)n2N)n[nH]1	.	-12	.	.	.	.	.
SMILES	GalR3 antagonist	COUP-TFII inh	Jurkat NFkB inh	697 NFkB inh	Gli-Sufu antag	GalR3 conf	CNG parental
O=C(C(=O)N1CCC(Cc2ccccc2)CC1)c1ccccc1	16*!	6	.	.	.	-2	0
CC(C)C[C@H]1COc2cc(Br)ccc2S(=O)(=O)N1Cc1cn(CCC2OCCO2)nn1	.	-20	.	.	.	.	.
Cc1cc2nc(-c3ccc[nH]c3=O)n(Cc3ccc(F)cc3)c2cc1C	-10	-12	-3	0	-14	.	.
Cn1c(SCC(=O)Nc2ccccc2-c2ccccc2)nnc1-c1cnccn1	.	5	.	.	.	.	.
CCOc1ccc(C2=Nn3c(nnc3-c3ccccc3OC)SC2)cc1	22*	-73	.	.	51	45*	2.2*
CC(C)(C)C(=O)O/N=C(\N)c1ccc(Oc2cc(Cl)cc(Cl)c2)c([N+](=O)[O-])c1	-2	6	-10	1	0	.	.
CCCCC[C@@H](/C=C/C1C(=O)C=C[C@H]1C/C=C\CCCC(=O)OC)OC(C)=O (stereo not given in full)	59*	-2	.	.	4	90*	0
